Source: the supplement of paper PMC6555819

Key:
Experiment in all cases: PBM binding z-score (relative to random genomic background probes); higher = stronger binding; sequences stand for … in GC…GCGATTGACAGCGTAGAATGAAGG
[1] = system: PPARg:RXRa DBDmut IVT, anti-RXR (DBD mutation: RXRa K156A/R161A, NR concentration 270 nM, RXRa partner concentration 90 nM)
Outline: (§1)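 Binding z-scores take random background probes as their reference. They come from custom Agilent 4×180K protein-binding microarrays incubated 1 h with ligand-free nuclear receptor dimers, with antibodies against each partner (one per run) detecting binding. Scanned fluorescence was regression-normalized.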

[2] = system: PPARg:RXRa IVT, anti-PPARg (NR concentration 270 nM, RXRa partner concentration 90 nM)
Outline: as §1

[3] = system: PPARg DBDmut:RXRa IVT, anti-PPARg (DBD mutation: PPARg1 K132A/R137A, NR concentration 270 nM, RXRa partner concentration 90 nM)
Outline: as §1

[4] = system: PPARg DBDmut IVT, anti-PPARg (DBD mutation: PPARg1 K132A/R137A, NR concentration 270 nM)
Outline: as §1

[5] = system: PPARg homodimer (NR concentration 180 nM)
Outline: as §1

[6] = system: PXR:RXRa (NR concentration 270 nM, RXRa partner concentration 90 nM)
Outline: as §1

[7] = system: PXR homodimer (NR concentration 270 nM)
Outline: as §1

[8] = system: RARa:RXR (NR concentration 270 nM, RXRa partner concentration 90 nM)
Outline: as §1

[9] = system: RARa homodimer (NR concentration 270 nM)
Outline: as §1

[10] = system: RARb:RXRa (NR concentration 270 nM, RXRa partner concentration 90 nM)
Outline: as §1

[11] = system: RARb homodimer (NR concentration 270 nM)
Outline: as §1

[12] = system: RARg:RXRa (NR concentration 270 nM, RXRa partner concentration 90 nM)
Outline: as §1

[13] = system: RARg homodimer (NR concentration 270 nM)
Outline: as §1

[14] = system: RXRa DBDmut IVT, anti-RXR (DBD mutation: RXRa K156A/R161A, NR concentration 90 nM)
Outline: as §1

[15] = system: RXRa homodimer (NR concentration 180 nM)
Outline: as §1

[16] = system: THRa:RXRa (NR concentration 90 nM, RXRa partner concentration 90 nM)
Outline: as §1

[17] = system: THRa homodimer (NR concentration 90 nM)
Outline: as §1

[18] = system: VDR homodimer (NR concentration 270 nM)
Outline: as §1

Sequence | PBM binding z-score [1] | PBM binding z-score [2] | PBM binding z-score [3] | PBM binding z-score [4] | PBM binding z-score [5] | PBM binding z-score [6] | PBM binding z-score [7] | PBM binding z-score [8] | PBM binding z-score [9] | PBM binding z-score [10] | PBM binding z-score [11] | PBM binding z-score [12] | PBM binding z-score [13] | PBM binding z-score [14] | PBM binding z-score [15] | PBM binding z-score [16] | PBM binding z-score [17] | PBM binding z-score [18]
ATACGTAGGTTAGCTGGGGTCATTCAGACTAGGC | 0.981 | 1.51 | 0.0785 | 0.0192 | 1.82 | 6.17 | 4.22 | 5.33 | 0.497 | 2.93 | 3.71 | 4.03 | 3.01 | 1.65 | 5.42 | 4.9 | 2.74 | 4.13
TCATATAGGTAAATGCTAGGTGAATGTCCGATCT | 3.97 | 2.57 | 0.725 | 1.15 | 0.769 | 0.548 | 0.635 | 1.02 | 1.27 | 0.461 | 0.278 | 0.529 | 0.626 | 1.46 | 0.893 | 1.49 | 0.604 | 0.143
CCTTACGGGTCACGAGGTTATAGCCCGACGAGCG | 3.74 | 5.56 | 0.959 | 1.66 | 3.14 | 4.59 | -0.00848 | 6.27 | 0.153 | 4.74 | 4.11 | 6.07 | 5.36 | 1.81 | 6.74 | 3.65 | 1.07 | 2.03
ACAGACAGGTGATGTAGGTAACTCAGGCTATCAT | 1.26 | 2.15 | 0.582 | 0.742 | -0.119 | -0.31 | 0.148 | -0.0493 | 0.492 | 0.149 | 0.224 | 0.333 | 0.539 | -0.0727 | 0.19 | 0.566 | -0.00745 | -0.512
GATACAGGGTCAGCTAGAAGCCAGAGTATGGAAA | 1.32 | 2.21 | -0.0163 | -0.227 | 2.08 | 1.64 | 0.0123 | 2.84 | -0.0258 | 3.78 | 2.56 | 4.59 | 4.35 | 1.28 | 4.19 | 2.53 | 0.406 | 0.338
GGAACGAGGGCAAAGTAGATAGCATCTGTCGACG | 4.05 | 3.19 | -0.596 | -0.605 | 0.234 | 0.482 | 0.16 | 0.38 | -0.526 | 2.15 | 0.856 | 1.46 | 1.74 | 2.46 | 1.05 | 0.805 | -0.36 | 0.946
CCTGCTAGGTCAATCGTCAGCTAAAGCAGCTCGC | 4.52 | 3.19 | -0.719 | -1.31 | 0.995 | 0.842 | -0.551 | 1.58 | -0.666 | 3.63 | 2.83 | 3.59 | 4.42 | 1.78 | 2.15 | 2.11 | 0.36 | -0.0155
TTACCGAGGTGAAGGTCGTTGATCCCTCTGTAGA | 1.78 | 3.4 | 0.416 | 0.34 | 0.505 | 1.72 | 0.178 | 1.84 | -0.539 | 2.11 | 1.72 | 1.58 | 1.02 | -0.12 | 2 | 2.66 | 1.16 | 0.99
TTACCAAGGTGAAGGTCGTTGTTCCCTCTGTAGA | 2.23 | 3.49 | -0.665 | -0.042 | 0.635 | 1.47 | 0.134 | 1.76 | -0.318 | 2.4 | 2.09 | 1.36 | 1.24 | 0.33 | 1.49 | 2.4 | 1.18 | 1.11
GCTATTAGTTGAAACGGCAACCGAATGATTCTCG | 0.254 | -0.276 | -0.0416 | -0.0923 | 0.137 | -0.267 | 0.122 | -0.411 | -0.177 | -0.226 | -0.548 | -0.122 | -0.103 | 0.644 | -0.226 | -0.488 | -0.463 | -0.198
ATCTCTAGGTCAGACTCAGTTCAGTGAAGAACGC | 5.06 | 5.22 | 1.01 | 1.61 | 2.14 | 4.07 | 1.69 | 2.07 | 1.03 | 3.51 | 3.14 | 3.81 | 4.03 | 1.47 | 1.67 | 2.94 | 2.03 | 2.32
CCAGACAGGAGAGAAGGTAACTCAGCCTCGATTA | -0.43 | -0.372 | -0.415 | -0.373 | 0.786 | -0.0804 | 0.0829 | -0.197 | 0.0212 | -0.091 | 0.0999 | -0.0304 | 0.0804 | 0.0336 | 0.0715 | 0.145 | 0.357 | 0.0493
GCTAGCAGGGCATTTGGGTCACTCAATGACGGGC | 2.42 | 3.14 | 0.0662 | -0.844 | 0.341 | 1.06 | 0.171 | 1 | -0.58 | 1.76 | 1.89 | 1.32 | 1.26 | 0.672 | 1.16 | 2.07 | 0.291 | 0.573
ATCTCTAGGTAAAGAGAGTTCAGTGAATGCAAAT | 2.17 | 1.38 | 0.459 | 0.197 | 0.502 | 3.71 | 3.18 | 0.79 | 0.685 | 1.16 | 1.55 | 0.963 | 1.18 | 1.12 | 0.653 | 1.56 | -0.0506 | 3.67
CCGACTGGGGCATAAGGTCACCATAAGCCAGCCC | 2.94 | 4.43 | 0.997 | 0.485 | 6.12 | 3.81 | 0.594 | 5.16 | 2.35 | 3.84 | 4.32 | 4.86 | 4.18 | 0.204 | 4.29 | 4.08 | 4.71 | 1.77
CCTACTGGGCCAAAGTCATTGATCAGTCAAAGCA | 4.29 | 3.6 | -0.537 | -0.517 | -0.302 | -0.584 | -0.623 | -0.335 | -1.15 | 0.121 | -0.0618 | -0.124 | -0.109 | -0.332 | -0.525 | -0.226 | -0.645 | -0.635
ATATGTAGGTTAAGGGTCATTCAGGTTGGTTCGC | 7.43 | 7.64 | 1.5 | 1.61 | 4 | 5.48 | 2.98 | 5.87 | 2.71 | 3.79 | 4.16 | 4.91 | 3.76 | 2.37 | 6.65 | 3.68 | 2.05 | 4.42
GGAACGAGGGCATTCGAGTTGATCGCATGGCGAT | 3.31 | 1.97 | -0.808 | -0.537 | -0.069 | 3.96 | 1.47 | 0.882 | -1.16 | 1.68 | 0.71 | 1.11 | 1.52 | 3.18 | 0.775 | 3.44 | -0.598 | 3.38
GCGACTGGGGGATCAGCAGGTTACCATAACTTAA | 0.873 | 2.43 | 3.69 | 4.01 | 0.749 | 1.15 | 0.388 | 1.31 | -0.462 | 0.688 | 0.909 | 0.837 | 0.34 | 0.58 | 1 | 1.67 | 0.806 | 0.0827
ACTATTAGTTGACTTAGGGCAACCGTTACGACGC | 0.596 | 0.527 | 1.12 | 0.546 | 0.51 | 0.554 | 0.502 | 0.863 | 0.271 | 0.949 | 1.34 | 0.618 | 0.892 | 1.01 | 0.622 | 1.53 | 0.619 | 0.195
ATCTCTAGGTAAGACTCAGCTCAGTGAAGAACGC | 1.68 | 1.02 | 0.287 | 1.14 | 0.51 | -0.0635 | 0.232 | -0.0237 | 0.868 | -0.0169 | 0.128 | -0.176 | 0.0732 | 0.0476 | -0.204 | 0.124 | 0.524 | 0.3
CCTCGCAGGACAGAAGGTCAGAGCTGTCCGCTTT | 0.197 | 0.104 | -2.21 | -1.7 | 1.13 | 1.35 | -0.203 | 1.84 | -0.425 | 2.81 | 3.34 | 2.74 | 2.61 | 0.371 | 1.74 | 1.58 | 0.0874 | 0.0556
CTCGAAAGGTCGTGCTCCGGTGAGTATACCAAAC | 0.784 | 1.77 | 0.64 | 0.56 | 2.34 | 3.57 | 0.18 | 4.87 | -0.416 | 4.04 | 3.04 | 5.03 | 3.94 | 2.08 | 5.18 | 3.06 | 0.517 | 1.26
CCGAGTGGGGCAAAGGTTACCATACTCAGTACGA | 4.47 | 6.13 | 0.0641 | -0.366 | 3 | 2.82 | 0.105 | 4.13 | 0.606 | 2.44 | 2.45 | 3.55 | 1.75 | 0.25 | 3.67 | 1.86 | -0.359 | 0.16
CCTTACGGGTCACTGACAGGGTATAGCATTTGGA | 2.63 | 3.31 | 0.282 | 0.192 | 1.91 | 2.87 | -0.101 | 3.64 | 0.315 | 3.73 | 2.82 | 5.05 | 4.61 | 1.26 | 4.55 | 2.32 | -0.0972 | 0.873
CGTCAAAGTTCAAGGTGACGTAACAGAAAGCAGC | 0.983 | 2.9 | 0.379 | 0.562 | 2.88 | 4.44 | 2.3 | 3.88 | 1.52 | 5.21 | 4.19 | 5.57 | 6.39 | 4.67 | 4.63 | 3.25 | 1.36 | 3.17
ATCTCTAGGTAAAGATAGTTCAGAGAATGCAAAT | 1.37 | 1.42 | 0.582 | 1.54 | 0.983 | 0.864 | 0.342 | 0.707 | 0.924 | 0.573 | 0.692 | 0.65 | 0.767 | -0.136 | 0.482 | 0.724 | 0.0734 | 0.51
CTTGAAAGGTCGTGCTCAGGTGAGTATACCAAAC | 0.999 | 2.01 | 1.03 | 0.763 | 1.71 | 3.72 | 0.102 | 4.53 | 0.107 | 3.99 | 2.75 | 5.02 | 3.64 | 2.21 | 5.06 | 4.21 | 0.803 | 1.03
CCTTACGGGTCCAGGTTATAGCACGGGTGGTACG | -1.08 | -0.342 | -0.7 | -1.74 | -0.0235 | -0.402 | -0.186 | -0.536 | 0.162 | 0.245 | 0.293 | -0.0416 | 0.158 | -0.824 | 0.106 | 0.171 | 0.291 | 0.862
